DT40 TDP1 CPT: growth inhibition of DT40 Tdp1-/-;hTDP1 cells with camptothecin (screen for TDP1 inhibitors); 420,000 tested, 12% active; Potency, µM (titrated, usually from 46.2 µM), for inactives: at the highest dose activity change, negative = growth inhibition, usual class: inhibitors; chicken DT40 Tdp1-/-;hTDP1 cells + 20 nM CPT, ATP luminescence, 48 h; AID 686979; also: nearly all actives have a fitted effect of over 55% in size
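Cell growth measured by CellTiter-Glo luminescence after a minimum 48 h, 37 C compound exposure with 20 nM CPT in Tdp1-knockout DT40 cells stably expressing hTDP1, seeded 400/well; qHTS titration format.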
TDP1 cell noCPT: qHTS for Inhibitors of human tyrosyl-DNA phosphodiesterase 1 (TDP1): qHTS in cells in absence of CPT; 420,000 tested, 15% active; Potency, µM (doses to about 46.2 µM), for inactives: at the highest dose activity change, negative = growth inhibition, usual class: inhibitors; DT40 Tdp1-/- hTDP1 cells, no CPT, ATP luminescence, 48 h; AID 686978, 2013; also: nearly all actives have a fitted effect of over 55% in size
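Readout: luminescence from CellTiter-Glo after 30 min in the dark at RT. Cells: DT40 Tdp1-/- with stable hTDP1, 400/well. Exposure: compounds alone, ≥48 hr, 37 °C.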
RORg inh: blocks mouse ROR gamma transcriptional activity; 310,000 tested, 5.4% active; P51450; Drosophila S2 Gal4-RORgamma UAS-luciferase reporter, 20 h; Potency, µM (top dose mostly 53.6 µM), for the others: top-dose activity change, negative = inhibition, actives largely listed as inhibitors; also: nearly all actives have a fitted effect of over 60% in size
Target sequence (P51450 whole entry, looked up, the tested form may be a part): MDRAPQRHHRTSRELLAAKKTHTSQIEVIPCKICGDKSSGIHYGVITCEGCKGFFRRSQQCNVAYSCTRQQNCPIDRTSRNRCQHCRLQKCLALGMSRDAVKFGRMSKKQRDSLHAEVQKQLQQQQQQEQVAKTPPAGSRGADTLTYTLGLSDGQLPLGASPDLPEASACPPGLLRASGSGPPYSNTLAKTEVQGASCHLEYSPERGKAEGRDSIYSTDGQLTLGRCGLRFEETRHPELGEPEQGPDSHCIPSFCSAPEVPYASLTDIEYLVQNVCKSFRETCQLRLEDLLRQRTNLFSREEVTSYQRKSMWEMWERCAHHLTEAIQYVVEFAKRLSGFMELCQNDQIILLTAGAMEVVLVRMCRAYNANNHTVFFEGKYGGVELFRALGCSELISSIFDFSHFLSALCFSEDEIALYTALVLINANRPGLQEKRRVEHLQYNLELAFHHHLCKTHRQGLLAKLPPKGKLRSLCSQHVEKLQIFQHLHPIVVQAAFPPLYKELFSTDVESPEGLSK
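Drosophila S2 cells stably expressing Gal4-DBD/mouse RORγ fusion under metallothionein promoter plus UAS-luciferase; compound 1 h, then 700 uM CuSO4 induction for 20 h at ambient temperature; inhibition read as reduced luminescence.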
VP16 counter: Gal4-VP16 reporter inhibition counter-screen; Drosophila S2 Gal4-VP16 UAS-luciferase, luminescence, 20 h; Potency, µM (top dose mostly 53.6 µM), without a hit: at the highest dose activity, negative = inhibition, most hits filed as inhibitors; 310,000 tested, 3.5% active; AID 2546;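 also: Gal4-VP16 expression switched on by copper sulfate through the metallothionein promoter; nearly all actives have a fitted effect of over 50% in size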
12-LOX inh: ALOX12 (human) lipoxygenase inhibition. 580,000 tested, 1.1% active. AID 1671190. P18054. Potency, µM (highest dose often 108 µM), without a hit: at the highest dose activity change, negative = inhibition, hits mostly inhibitors. purified 12hLO, xylenol orange hydroperoxide absorbance
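Purified human 12hLO at 150 nM in 25 mM Hepes, 0.01% Triton X-100, pH 7.0, preincubated 15 min at room temperature with compound. Reaction started with 40 uM arachidonic acid, 30 min at room temperature. Hydroperoxide measured by Fe-xylenol orange, 573/405 nm absorbance ratio.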
ELG1 repair inh: blocks ELG1-dependent DNA repair in HEK293T cells; HEK293T ELG1-luciferase reporter, luminescence, 16 h; DNA damage induced by 5-fluorouridine; Potency, µM (series often up to 46.1 µM), for the others: at the top dose activity change, negative = inhibition, most hits filed as inhibitors; 330,000 tested, 2.3% active; also: nearly all actives have a fitted effect of over 55% in size
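Quantitative HTS, concentration-response format. 2,000 cells/well co-treated with 5-fluorouridine and compound, 16 hr in 5% CO2 at 37 °C; ONE-Glo luminescence read after 30 min.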
* = called active by the depositor; ? = inconclusive; / = no result given; [ ] = dose if it differs, or a comment. In the library only some 15% were active in any assay of this set; here they are far more common. Calls follow the shape of the dose curve; as a rule, active = well fitted curve in the direction sought with a large enough effect; inconclusive = small, poorly fitted or top-dose-only effect, or another doubt; inactive = no such curve, though single readings can be large; an effect the other way counts as inactive or inconclusive. % is scaled to controls: 0 for no effect and ±100 for the full control effect; potency is read from the fitted curve at half-maximal effect.

SMILES	DT40 TDP1 CPT	TDP1 cell noCPT	RORg inh	VP16 counter	12-LOX inh	ELG1 repair inh
CCOC(=O)N1CCN(S(=O)(=O)c2ccc(F)c(C(=O)Nc3ccc(C(C)C)cc3)c2)CC1	18.4µM*	18.4µM*	?	-17.3%	-0.9%	?
S=C(NCc1ccco1)N1CCN(c2nc(-c3ccc(Cl)cc3)cs2)CC1	?	?	11.2µM*	?	?	?
COc1ccc(-c2csc3nc(C)n(-n4cccc4)c(=O)c23)cc1OC	16.4µM*	23.1µM*	-34.9%	-2.7%	-10.4%	-0.7%
O=C(c1ccc2ncsc2c1)N(Cc1ccccc1)Cc1ccco1	/	/	/	/	-15.7%	/
C[n+]1c2n(c3ccccc31)N=C(c1cc(C(C)(C)C)c(O)c(C(C)(C)C)c1)CS2	4.11µM*	2.59µM*	?	7.94µM*	28.2µM*	?
Cc1cc(C)c(C#N)c(SCc2nnc(-c3ccccc3[N+](=O)[O-])o2)n1	25.9µM*	20.6µM*	32.6%	-24.8%	-1.1%	?
CCOCCOC1CCN(C(=O)c2nn(C)c3ccccc23)CC1	/	/	/	/	56.3%	/
COCOCCn1cc(CN2CCS(=O)(=O)N(Cc3ccc(-c4ccc(Cl)nc4)cc3)C(CC(C)C)C2=O)nn1 (configuration not stated)	?	?	/	/	-20.8%	/
CC(=O)N/N=C/c1c(C)[nH]n(-c2ccccc2)c1=O	-16.3%	?	5.01µM*	11.2µM*	-23.8%	-4.4%
O=c1c(-c2ccc(F)cc2)nc2cncnc2n1Cc1ccccc1	?	16.4µM*	-8.0%	-7.4%	-5.2%	/
Fc1ccc(-[n+]2nc(Nc3ccccc3)sc2-c2c3ccccc3cc3ccccc23)cc1	5.8µM*	3.66µM*	10µM*	-18.1%	?	4.61µM*
Cc1ccc(C(=O)N2C[C@@H](CO)[C@H](c3ccncc3)C2)nc1	/	/	/	/	33.7%	/
Cc1ccc(NC(=O)c2ccc(S(=O)(=O)N3CC(C)CC(C)C3)cc2)cc1S(=O)(=O)N1CCOCC1 (configuration not stated)	16.4µM*	7.31µM*	/	/	0.0%	/
O=C(CSc1cccc[n+]1[O-])Nc1cc(S(=O)(=O)N2CCOCC2)ccc1N1CCOCC1	-1.0%	-12.2%	15.1%	3.8%	-12.8%	9.9%
CCn1cc(C(=O)NC(C)C)c(=O)c2cc(F)c(N3CCN(C(=O)c4ccco4)CC3)cc21	?	18.4µM*	31.2%	7.0%	-7.4%	-12.4%
COc1ccc(NC(=O)C2CN(S(=O)(=O)C3CC3)CC23CCCCC3)cc1 (configuration not stated)	/	/	/	/	9.1%	/
COc1cc(Br)c(C(C)NC(=O)c2ccc(C)cc2)cc1OC (configuration not stated)	?	?	24.9%	-13.6%	-14.7%	-26.2%
COc1cccc(C(=O)N2CCC(C3CCN(S(C)(=O)=O)CC3)C2)c1 (configuration not stated)	/	/	/	/	32.7%	/
CCc1nc2c(c(-c3ccc(Cl)cc3)n1)CCN(Cc1ccsc1)CC2	/	/	/	/	7.7%	/
O=C(O)c1cn(-c2ccc(F)cc2)c2cc(N3CCNCC3)c(F)cc2c1=O	?	16.4µM*	-7.1%	1.1%	21.1%	/
CCN1C(=O)[C@H]2[C@@H](c3ccc(-c4cccc(Cl)c4)c(OC)c3)N[C@@](Cc3ccccc3)(C(=O)OC)[C@H]2C1=O	?	18.4µM*	/	/	-21.0%	9.7%
C#Cc1ccc(NC(=O)C2(C)CCN2C(=O)C2(c3ccccc3)CCCC2)cc1 (configuration not stated)	23.1µM*	16.4µM*	/	/	-9.6%	/
Cc1c(-c2ccccc2)c(=O)oc2cc(OC(=O)c3ccco3)ccc12	/	/	/	/	17.4%	/
OCCCc1nc2n(n1)C(c1ccccc1)C=C(c1ccc(F)cc1)N2 (configuration not stated)	-12.7%	-11.1%	25.8%	0.3%	10.2%	?
CC(Sc1nnc2ccccn12)C(=O)N1CCN(Cc2ccccc2)CC1 (configuration not stated)	/	/	/	/	1.4%	/
SMILES	DT40 TDP1 CPT	TDP1 cell noCPT	RORg inh	VP16 counter	12-LOX inh	ELG1 repair inh
COc1ccccc1-n1c(SCC(=O)N2CCCc3ccccc32)nc2c(c1=O)SCC2	/	/	/	/	-21.0%	/
CS(=O)(=O)c1ccc(NC(=O)CN(Cc2cccs2)CC2CCCO2)cc1 (configuration not stated)	/	/	/	/	36.9%	/
NC(Cc1ccc(C(F)(F)F)cc1)c1csc(Nc2ncccn2)n1 (configuration not stated)	9.2µM*	9.2µM*	/	/	6.0%	/
O=S(=O)(Nc1ccc(N2CCCCC2)cc1)c1ccc(F)cc1	16.4µM*	29.1µM*	5.2%	-24.3%	?	?
O=C(Cn1nc(-c2ccccc2)c2ccccc2c1=O)Nc1ccc(C(=O)N2CCCCC2)cc1	/	/	/	/	4.7%	/
Oc1ccc(-c2sc(Nc3ccccc3)n[n+]2-c2ccc(F)cc2)cc1	-10.2%	-10.7%	-10.6%	6.9%	?	38.2%
NC(=O)[C@@H](Cc1ccccc1)NC(=O)C1=C[C@@H](NC(=O)c2ccc(F)c(Cl)c2)[C@@H](O)[C@H](O)C1	/	/	/	/	-25.2%	/
COc1ccc(CCNC(=O)c2ccc(CNS(=O)(=O)c3ccc(C(C)(C)C)cc3)cc2)cc1OC	?	?	-4.7%	?	15.4%	0.8%
COCC(=O)NCCC1CCN(C(=O)Nc2ccc(F)cc2)CC1	/	/	/	/	68.3%	/
CCOc1ccc(CN2CCc3nc(N4CCN(c5ccccn5)CC4)ncc3C2)cc1OC	23.1µM*	23.1µM*	/	/	-0.6%	/
CC(=O)Nc1cc(-c2ccc(F)cc2)cn2c(-c3ccc(F)c(Cl)c3)cnc12	?	23.1µM*	/	/	?	/
CCn1ncc2c(OCc3ccc(C#N)cc3)cc(C)nc21	?	?	2.7%	-2.1%	0.0%	25.9µM*
CC1(C)Cc2c(sc3ncnc(N)c23)CO1	-8.0%	-20.1%	-1.0%	1.5%	0.0%	-7.0%
C=CC[C@H](CC(=O)N(CCO)Cc1ccccc1)C(=O)N[C@@H](C)COC(=O)[C@@H](CC=C)Cc1ccc(F)cc1	16.4µM*	?	/	/	11.1%	-19.2%
COc1ccccc1C1=NN(C(=S)Nc2ccccc2)C(c2ccco2)C1 (configuration not stated)	?	?	?	15.6%	?	?
CCOC(=O)c1c2n(c3c(NCc4ccccc4)ncnc13)CCCC2	?	20.6µM*	-21.7%	-7.2%	0.0%	?
O=C(CSc1n[nH]c(-c2ccccc2)n1)NCc1cccc(C(=O)O)c1	10.1%	-0.1%	-4.7%	-2.4%	-14.8%	10.0%
COc1ccc(CCNC(=O)CCCn2c(=O)c3cccn3c3ccccc32)cc1OC	16.4µM*	13µM*	/	/	-21.1%	/
COCCN(CCOC)C(=O)COc1cc2oc(=O)cc(C)c2cc1Cl	/	/	/	/	-24.4%	/
CCc1nc2ccc(C(=O)NCCc3ccccn3)cn2c1N(C)Cc1cccs1	?	18.4µM*	/	/	-4.3%	/
CCOCCC(=O)Nc1ncc(S(=O)(=O)c2ccc([N+](=O)[O-])cc2)s1	0.4%	-14.3%	/	/	15.7%	/
